PubChem BioAssay (Tox21)
Inconclusive results are not listed. Activity calls are given as the source filed them. Unless noted, the call rests on the fitted dose curve.

Columns and labels:
[1] = qHTS assay to identify small molecule agonists of the NFkB signaling pathway (AID 1159509; active means well fitted curve in the direction sought with a large enough effect in the signal ratio in the repeat runs, not every such curve was filed as active; the % refers to the signal ratio; further: series mostly up to about 61 µM; on the % scale 0 is the no-effect control and ±100 the full control effect)
How it was run: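 ME-180 NFkB-bla, 2,000 cells/well, overnight plating; cpd pinned in DMSO, 5 h 37 C; B/G FRET substrate 1.5 h RT; ex 405, em 460/530 nm.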

[2] = qHTS assay to identify small molecule agonists of the NFkB signaling pathway - cell viability counter screen (AID 1159515); further: series mostly up to about 61 µM; on the % scale 0 is the no-effect control and ±100 the full control effect; nearly all actives have a fitted effect of over 55% in size
How it was run: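 Viability in NFkB-bla ME-180 cells was measured by CellTiter-Glo luminescence, 30 min room temperature, in wells already treated 5 hr with compounds and read for reporter FRET.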

[3] = qHTS assay to identify small molecule agonists of the endoplasmic reticulum stress response signaling pathway (AID 1159516; active means well fitted activation curve with a large enough effect in the signal ratio in the repeat runs, not every such curve was filed as active; the % refers to the signal ratio; further: on the % scale 0 is the no-effect control and ±100 the full control effect)
How it was run: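 ER stress element reporter (bla) in HeLa. 1,500 cells/well, overnight attachment; 5 hr compound; 2 hr RT substrate; dual-emission fluorescence.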

[4] = qHTS assay to identify small molecule agonists of the endoplasmic reticulum stress response signaling pathway - cell viability counter screen (AID 1159517);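 further: HeLa cells carrying an ER stress response element beta-lactamase reporter; series mostly up to about 61 µM; on the % scale 0 is the no-effect control and ±100 the full control effect; nearly all actives have a fitted effect of over 50% in size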
How it was run: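 HeLa cells carrying an ESRE-driven beta-lactamase reporter receive compound for 5 hr at 37 C. Cell viability is then gauged with CellTiter-Glo by luminescence, 30 min at room temperature.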

[5] = target: Nuclear receptor ROR-gamma (Homo sapiens) (UniProt P51449); test: qHTS assay to identify small molecule antagonists of the retinoid-related orphan receptor gamma (ROR-gamma) signaling pathway (AID 1159521; active means well fitted curve in the direction sought with a large enough effect in the repeat runs; an effect the other way counts as inactive or inconclusive;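 further: CHO cells with doxycycline inducible ROR-gamma driving an RORE luciferase reporter; top concentration of the series differs between compounds; on the % scale 0 is the no-effect control and ±100 the full control effect; nearly all actives have a fitted effect of over 50% in size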)
How it was run: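 Decreased RORE-driven luciferase luminescence indicates antagonism. Tet-on RORγ CHO cells received compound, then 1 uM final doxycycline 2 h later; signal read after 16 h incubation.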

[6] = qHTS assay to identify small molecule agonists of the AP-1 signaling pathway - cell viability counter screen (AID 1159525); further: nearly all actives have a fitted effect of over 55% in size
How it was run: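 Luminescent ATP readout (Cell Titer Glo, 30 min RT), normalised to DMSO and tetra n-octyl ammonium bromide controls. Cells were ME-180 AP-1-bla in 0.5% dialyzed FBS Opti-MEM, with a 5 h, 37 °C compound exposure.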

[7] = qHTS assay to identify small molecule agonists of the AP-1 signaling pathway (AID 1159526); further: on the % scale 0 is the no-effect control and ±100 the full control effect
[8] = target: Retinoic acid receptor RXR-alpha (Homo sapiens) (UniProt P19793); test: qHTS assay to identify small molecule agonists of the RXR signaling pathway (AID 1159527); further: on the % scale 0 is the no-effect control and ±100 the full control effect; nearly all actives have a fitted effect of over 35% in size
Chain of Retinoic acid receptor RXR-alpha (Homo sapiens) (P19793 whole entry, looked up): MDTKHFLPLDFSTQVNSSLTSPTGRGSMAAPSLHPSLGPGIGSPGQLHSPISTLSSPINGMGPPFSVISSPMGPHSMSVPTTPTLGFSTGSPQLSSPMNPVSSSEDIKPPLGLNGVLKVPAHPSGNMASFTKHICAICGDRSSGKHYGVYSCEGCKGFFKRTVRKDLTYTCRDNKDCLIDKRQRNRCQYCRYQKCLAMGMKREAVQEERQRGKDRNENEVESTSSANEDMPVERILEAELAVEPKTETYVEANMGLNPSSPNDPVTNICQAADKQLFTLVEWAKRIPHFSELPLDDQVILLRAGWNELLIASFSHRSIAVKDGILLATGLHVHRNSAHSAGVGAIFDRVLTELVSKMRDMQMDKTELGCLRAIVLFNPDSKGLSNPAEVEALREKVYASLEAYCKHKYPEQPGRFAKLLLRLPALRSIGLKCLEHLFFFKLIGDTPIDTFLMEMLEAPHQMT
How it was run: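 16 hr incubation of compound-treated RXR-alpha-UAS-bla HEK 293T cells (2% charcoal-stripped FBS, 37 C) preceded a 2 hr room-temperature LiveBLAzer FRET substrate step and blue/green fluorescence measurement.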

[9] = qHTS assay to identify small molecule antagonists of the vitamin D receptor (VDR) signaling pathway - cell viability counter screen (AID 743225; active means well fitted curve in the direction sought with a large enough effect in the repeat runs; an effect the other way counts as inactive or inconclusive; further: on the % scale 0 is the no-effect control and ±100 the full control effect; nearly all actives have a fitted effect of over 50% in size)
How it was run: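 Parallel cytotoxicity test: VDR-UAS-bla HEK 293T, 3 nM (final) 1-alpha,25-dihydroxyvitamin D3 with test compound, 16 h, 37C. Endpoint is CellTiter-Glo luminescence in the same wells.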

[10] = qHTS assay to identify small molecule antagonists of the retinoid-related orphan receptor gamma (ROR-gamma) signaling pathway - cell viability counter screen (AID 1159520; active means well fitted curve in the direction sought with a large enough effect in the repeat runs; an effect the other way counts as inactive or inconclusive; further: on the % scale 0 is the no-effect control and ±100 the full control effect; nearly all actives have a fitted effect of over 50% in size)
How it was run: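 Cytotoxicity was read from cellular ATP (CellTiter-Glo luminescence) after 16 hr at 37 C with 1 uM doxycycline induction. The inducer was added 2 hr after compound transfer to Tet-on ROR gamma CHO cells.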

CCCCC(CC)C(=O)OC(C)C (configuration not stated)
inactive: outcome [1] | outcome [2] | outcome [3] | outcome [4] | outcome [5] | outcome [6] | outcome [7] | Potency [8]

CCCCC(=O)N(C)C
inactive: outcome [9] | outcome [1] | outcome [2] | outcome [3] | outcome [4] | outcome [10] | outcome [6] | outcome [7] | Potency [8]

CC(C)C(=O)Nc1cccc(C(F)(F)F)c1
inactive: outcome [9] | outcome [1] | outcome [2] | outcome [3] | outcome [4] | outcome [5] | outcome [6] | outcome [7] | Potency [8]

CCCCCC1Nc2cc(C(F)(F)F)c(S(N)(=O)=O)cc2S(=O)(=O)N1 (configuration not stated)
inactive: outcome [9] | outcome [1] | outcome [2] | outcome [3] | outcome [4] | outcome [6] | outcome [7] | Potency [8]

O=C(O)c1ccc(OCCN2CCCCC2)cc1
inactive: outcome [9] | outcome [1] | outcome [2] | outcome [3] | outcome [4] | outcome [5] | outcome [6] | outcome [7] | Potency [8]

CCCO
inactive: outcome [1] | outcome [2] | outcome [3] | outcome [4] | outcome [5] | outcome [6] | outcome [7] | Potency [8]

CC(C)COC(=O)CC(C(=O)OCC(C)C)S(=O)(=O)O (configuration not stated)
inactive: outcome [9] | outcome [1] | outcome [2] | outcome [3] | outcome [4] | outcome [5] | outcome [6] | outcome [7] | Potency [8]

CCCCCN(CCCOC)C(=O)C(CCC(=O)O)NC(=O)c1ccc(Cl)c(Cl)c1 (configuration not stated)
inactive: outcome [9] | outcome [1] | outcome [2] | outcome [3] | outcome [4] | outcome [10] | outcome [7] | Potency [8]

O=S(=O)(O)c1cc(O)ccc1O
inactive: outcome [9] | outcome [1] | outcome [2] | outcome [3] | outcome [4] | outcome [5] | outcome [6] | outcome [7] | Potency [8]

Nc1ccc(S(=O)(=O)Nc2ccccn2)cc1
inactive: outcome [9] | outcome [1] | outcome [2] | outcome [3] | outcome [4] | outcome [5] | outcome [6] | outcome [7] | Potency [8]

Nc1c(NC/C=C\COc2cc(CN3CCCCC3)ccn2)c(=O)c1=O
inactive: outcome [9] | outcome [1] | outcome [2] | outcome [3] | outcome [4] | activity, negative = cytotoxicity [10] 0% [at 19 µM] | viability change, negative = cytotoxic [6] -1.48% [at 15.8 µM] | activation [7] -3.62% [at 15.8 µM] | activation [8] 10.6% [at 15.8 µM]

c1ccccc1
inactive: outcome [9] | outcome [1] | outcome [2] | outcome [3] | outcome [4] | outcome [5] | outcome [6] | outcome [7] | Potency [8]

CCN(Cc1cccc(S(=O)(=O)O)c1)c1ccccc1
inactive: outcome [9] | outcome [1] | outcome [2] | outcome [3] | outcome [4] | outcome [5] | outcome [7] | Potency [8]

CCCOC(=O)CCCCC(=O)OCCC
inactive: outcome [9] | outcome [1] | outcome [2] | outcome [3] | outcome [4] | outcome [10] | outcome [7] | Potency [8]

C[C@H](CCC(=O)O)[C@H]1CC[C@H]2[C@@H]3[C@H](O)C[C@@H]4C[C@H](O)CC[C@]4(C)[C@H]3C[C@H](O)[C@]12C
inactive: outcome [1] | outcome [2] | outcome [4] | outcome [10] | outcome [5] | outcome [6] | outcome [7] | Potency [8]

O=C(O)c1ccccc1C(=O)Nc1ccc(S(=O)(=O)Nc2nccs2)cc1
inactive: outcome [9] | outcome [1] | outcome [2] | outcome [3] | outcome [4] | outcome [5] | outcome [7] | Potency [8]

O=CN1CCOCC1
inactive: outcome [9] | outcome [1] | outcome [2] | outcome [3] | outcome [4] | outcome [5] | outcome [6] | outcome [7] | Potency [8]

C=COCCOCCOC=C
inactive: outcome [9] | outcome [1] | outcome [2] | outcome [3] | outcome [4] | outcome [6] | outcome [7] | Potency [8]

COc1ccc(N=Nc2cc(C)c(N=Nc3ccc(S(=O)(=O)O)cc3)cc2OC)cc1
inactive: outcome [1] | outcome [2] | outcome [3] | outcome [4] | outcome [5] | outcome [6] | outcome [7] | Potency [8]

CCN(CCC#N)c1ccccc1
inactive: outcome [9] | outcome [1] | outcome [2] | outcome [3] | outcome [4] | outcome [5] | outcome [6] | outcome [7] | Potency [8]

CN[C@@H]1[C@H](O)[C@H](NC)[C@H]2O[C@@]3(O)C(=O)C[C@@H](C)O[C@H]3O[C@@H]2[C@H]1O
inactive: outcome [9] | outcome [1] | outcome [2] | outcome [3] | outcome [4] | outcome [5] | outcome [6] | outcome [7] | Potency [8]

CCCC(C)CC (configuration not stated)
inactive: outcome [9] | outcome [1] | outcome [2] | outcome [3] | outcome [4] | outcome [6] | outcome [7] | Potency [8]

C=CCOCC(CO)(COCC=C)COCC=C
inactive: outcome [9] | outcome [1] | outcome [2] | outcome [3] | outcome [4] | outcome [5] | outcome [6] | outcome [7] | Potency [8]

Nc1ccc(S(=O)(=O)NC(=O)c2ccccc2)cc1
inactive: outcome [9] | outcome [1] | outcome [2] | outcome [3] | outcome [4] | outcome [5] | outcome [6] | outcome [7] | Potency [8]

C=CCOc1c(Br)cc(Br)cc1Br
inactive: outcome [9] | outcome [1] | outcome [2] | outcome [3] | outcome [4] | outcome [10] | outcome [7] | Potency [8]

CCCCCC(=O)OCC
inactive: outcome [9] | outcome [1] | outcome [2] | outcome [3] | outcome [4] | outcome [5] | outcome [6] | outcome [7] | Potency [8]
